According to paper PMC10726135, “HNF4α isoforms regulate the circadian balance between carbohydrate and lipid metabolism in the liver”:
Over roughly 18,000 sequences, “log2 normalized intensity” has its median near 0.39; the highest 2% begin near 6.6. The entries come from a sample that favours the highest values as a whole.

Target: T1, HNF4alpha2 (COS-7 nuclear extract) (Homo sapiens, UniProt P41235 1-474)
T1 sequence: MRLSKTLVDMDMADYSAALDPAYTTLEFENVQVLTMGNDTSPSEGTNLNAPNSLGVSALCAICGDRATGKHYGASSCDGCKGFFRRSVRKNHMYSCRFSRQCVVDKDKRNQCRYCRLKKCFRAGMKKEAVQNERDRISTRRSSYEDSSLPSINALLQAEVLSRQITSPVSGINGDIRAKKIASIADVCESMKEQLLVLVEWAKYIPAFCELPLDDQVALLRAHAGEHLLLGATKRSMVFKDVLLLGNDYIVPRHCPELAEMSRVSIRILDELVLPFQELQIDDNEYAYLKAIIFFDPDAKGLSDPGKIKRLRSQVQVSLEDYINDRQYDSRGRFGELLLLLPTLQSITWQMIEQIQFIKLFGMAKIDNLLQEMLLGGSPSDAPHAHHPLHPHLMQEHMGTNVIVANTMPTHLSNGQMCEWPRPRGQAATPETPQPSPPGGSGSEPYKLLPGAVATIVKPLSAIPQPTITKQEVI
Test: protein-binding microarray; COS-7 nuclear extract on double-stranded Agilent 4x180k PBM; binding buffer, salt, pH and temperature not given in the material; high values mean tight binding
Settings: chain copies: 2; label: 3' end of strand 1 on the slide; dsDNA, one strand shown
Outline: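 Using CaPO4, COS-7 cells were transiently transfected with a human HNF4α isoform expression vector, and their nuclear extracts were applied to a custom Agilent SurePrint G3 4x180k double-stranded oligonucleotide array (~60 nt; ~44,000 test sequences in quadruplicate). Bound HNF4α was imaged at 2-µm resolution with an Agilent G2565CA scanner. Agilent software supplied the background-corrected, normalized gProcessedSignal that serves as the binding signal.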

Sequence | binding signal [log2 normalized intensity]
ATCAAGGATTTTTTCTTGGACTTTGGTCATGCCTAGGGAGATTAGAGTATCGGTCGA | 8.1
TGAACAATTGATTTATAGCCTTTTTGCCCAGCCTAGGGAGATTAGAGTATCGGTCGA | 1.29
CAAGGGTCAGTTCATTAAAAAAAAAAAAAAGCCTAGGGAGATTAGAGTATCGGTCGA | 1.19
CCGTCCTGTCCTGGACTTTCCTTTGTTGGGGCCTAGGGAGATTAGAGTATCGGTCGA | 2.3
GACAGCTGGGCCCTGCCTGACCTGCCCTTTGCCTAGGGAGATTAGAGTATCGGTCGA | 4.42
TCACAGTGTGGGGCAAATCTGAGGTCAAAGGCCTAGGGAGATTAGAGTATCGGTCGA | 2.22
GGACTTGATCCATTCTACCCCTGTGGTTGAGCCTAGGGAGATTAGAGTATCGGTCGA | 2.25
GGGCCATGACCTTTACCCCCATTTGGTAATGCCTAGGGAGATTAGAGTATCGGTCGA | 6.29
ACCGACCTTTGGTTCCTGAACTCAAACCCCGCCTAGGGAGATTAGAGTATCGGTCGA | 2.57
CTCTGATCCTAGTCTTTGCCCCACTGCAAGGCCTAGGGAGATTAGAGTATCGGTCGA | 2.95
ACACAAACTATGACCTTTGAAACTTACATTGCCTAGGGAGATTAGAGTATCGGTCGA | 5.64
TCTCTCTCTCTTTCTTCCCCCACTCCAAGTGCCTAGGGAGATTAGAGTATCGGTCGA | 5.09
GGAAACTCCATTTCCTTCTAGCTCCCCAATGCCTAGGGAGATTAGAGTATCGGTCGA | 3.53
TTACTATAGGTTCTACTCTCCCCAGTTCAAGCCTAGGGAGATTAGAGTATCGGTCGA | 3.24
GTGGGAGAGCAAGGGTCAAGGGTCATTTGTGCCTAGGGAGATTAGAGTATCGGTCGA | 6.7
CTGGGATGAGATACCCATTCACATGACCTTGCCTAGGGAGATTAGAGTATCGGTCGA | 3.29
GAGTTCTTCAAGTCAGTCAAAATGAATAGTGCCTAGGGAGATTAGAGTATCGGTCGA | 1.32
TTGGCAGATTAGATATATCTGTACTCAAACGCCTAGGGAGATTAGAGTATCGGTCGA | 1.27
AGGATGGGCCATGACCTTTACCCCCATTTGGCCTAGGGAGATTAGAGTATCGGTCGA | 7.65
GCCCCCGCAGACCCAGTCTTAGGGACTAAGGCCTAGGGAGATTAGAGTATCGGTCGA | 3.86
CTCTAGGGTAGATAAGGATGGATCAAAGGAGCCTAGGGAGATTAGAGTATCGGTCGA | -0.461
AGGGGTTACTAGTGAGTTGGACTTTGGACCGCCTAGGGAGATTAGAGTATCGGTCGA | 11.6

Sequence | binding signal [log2 normalized intensity]
CTGTGCTGCCCTTTGCCCTTTGGGAAGGGGGCCTAGGGAGATTAGAGTATCGGTCGA | 5.8
CATGTTGAGTGGAATATGAGGTCAGGGTTCGCCTAGGGAGATTAGAGTATCGGTCGA | 2.71
TGGGGTATCAGGTGGTGATGGTGGGAGGGAGCCTAGGGAGATTAGAGTATCGGTCGA | 0.113
TATCAGCTCTCCGTGGACTTTGCCCCCTACGCCTAGGGAGATTAGAGTATCGGTCGA | 11.1
AGATTACTTCAAGGCTGGAGTTCACTCCCAGCCTAGGGAGATTAGAGTATCGGTCGA | -0.354
CTGGACTTTCCTTTGTTGGGAGACTTTTTAGCCTAGGGAGATTAGAGTATCGGTCGA | 1.63
TCTGACCAGGCTGATTTAGCTATTTGACCTGCCTAGGGAGATTAGAGTATCGGTCGA | 4.02
ACCTTTGACCCTTCTCTGGGAGAAAGGGAGGCCTAGGGAGATTAGAGTATCGGTCGA | 2.99
CTTCTGCCCCCGCAGACCCAGTCTTAGGGAGCCTAGGGAGATTAGAGTATCGGTCGA | 4.14
CAATAAGCAATACATTGAACTTTGAACACCGCCTAGGGAGATTAGAGTATCGGTCGA | 6.91
TCAGGCCATTTCACCTTTGCCCTGTCAGTCGCCTAGGGAGATTAGAGTATCGGTCGA | 5.88
GGGTCCTGGCAGCACCTGAAGAATTTGGACGCCTAGGGAGATTAGAGTATCGGTCGA | 1.23
GATGGAGATCATCCTGCAGTTCCTGATCTTGCCTAGGGAGATTAGAGTATCGGTCGA | -0.826
TACAGAATTCTCATGGAGGACTTTGGCCTTGCCTAGGGAGATTAGAGTATCGGTCGA | 7.11
GGGGCCCCATCGACCTTTGCTCCCGACTCTGCCTAGGGAGATTAGAGTATCGGTCGA | 8.11
GCATGGAATGACTTTGGGGAAATGACCTTTGCCTAGGGAGATTAGAGTATCGGTCGA | 7.23
TTTCATCTTCTTAGCCTTTGAACCCCACACGCCTAGGGAGATTAGAGTATCGGTCGA | 4.78
TGCCCCTTCACATATTTTGAAAGAAAGAGAGCCTAGGGAGATTAGAGTATCGGTCGA | 1.68
CAAAGTTCAAGGTCCAGCCTACCCACCCACGCCTAGGGAGATTAGAGTATCGGTCGA | 4.66
AGTATCATGTTGGCATTCCAGGATGAAGGAGCCTAGGGAGATTAGAGTATCGGTCGA | 0.674
GTGAGGTCACAGTATTCATTCCCCTAGTATGCCTAGGGAGATTAGAGTATCGGTCGA | 2.55
